CHX counter: counter-screen hit for Shiga toxin inhibitors, cycloheximide; actives 12% (n = 300,000); max response, %; cell reporter, cycloheximide protein synthesis inhibition counterscreen; in the data active means max response mostly above about 13%, no sharp cut-off; inactive means mostly below about 14%; further: read at 38.3 µM for the half of the compounds with a filed dose; 0% is about no effect
RE007 growth inh: less growth of the S. pombe RE007 Vpr strain; S. pombe RE007 Vpr strain, BacTiter-Glo ATP luminescence, 24 h; Potency, µM (doses to about 92.2 µM), for inactives: top-dose activity change, negative = less growth, usual class: inhibitors; actives 0.21% (n = 360,000); AID 651644; active means well fitted falling curve with a large enough effect; inconclusive means small, poorly fitted or top-dose-only effect; inactive means no such curve, though single readings can be large or run the other way; further: potency means the concentration at half of the fitted maximal effect; on the % scale 0 is the no-effect control and ±100 the full control effect; nearly all actives have a fitted effect of over 50% in size
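Fission yeast strain RE007, carrying one chromosomally integrated HIV-1 vpr copy, was seeded at OD 0.01 in PMG+AL medium with 23 nL pinned compound. After 24 h at 30 °C and 99% humidity, viability was read by BacTiter-Glo luminescence.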
Giardia FBPA inh: blocks Giardia fructose-bisphosphate aldolase activity; purified Giardia FBPA; Potency, µM (series often up to 59.6 µM), for the others: top-dose activity, negative = inhibition, hits mostly inhibitors; actives 0.71% (n = 290,000); AID 2451; further: potency means the concentration at half of the fitted maximal effect; on the % scale 0 is the no-effect control and ±100 the full control effect; nearly all actives have a fitted effect of over 55% in size
Target sequence (A8B2U2 whole entry, looked up): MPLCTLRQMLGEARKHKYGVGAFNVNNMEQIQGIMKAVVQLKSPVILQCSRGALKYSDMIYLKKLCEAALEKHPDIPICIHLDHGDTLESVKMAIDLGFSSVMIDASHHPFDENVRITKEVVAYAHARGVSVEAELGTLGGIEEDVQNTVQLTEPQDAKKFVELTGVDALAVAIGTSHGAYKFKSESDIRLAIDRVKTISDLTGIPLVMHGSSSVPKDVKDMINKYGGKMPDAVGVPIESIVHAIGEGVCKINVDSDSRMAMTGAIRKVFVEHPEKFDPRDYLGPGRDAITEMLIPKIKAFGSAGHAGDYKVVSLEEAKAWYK
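40 nM FBPA preincubated 10 min at RT with compound (up to 57.5 uM final), then substrate plus GAPDH/TPI/NAD/arsenate coupling and diaphorase/resazurin added. Fluorescence read after 20 min at RT, 525/598 nm.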
Shiga inhibitor: blocks Shiga toxin action in Vero cells. Vero cells, Shiga toxin protein synthesis inhibition reporter. inhibition, % at 38.7 µM. actives 9.2% (n = 290,000). AID 2315; in the data active means inhibition mostly above about 28%, no sharp cut-off; inactive means mostly below about 43%; further: 0% is about no effect
LmPK inhibitor: inhibitors of Leishmania mexicana pyruvate kinase. Q27686. purified LmPK, Kinase-Glo ATP luminescence, 1 h. Potency, µM (top dose mostly 57.5 µM), for the others: top-dose activity change, negative = inhibition, most hits filed as inhibitors. actives 0.37% (n = 290,000). AID 1721; further: potency means the concentration at half of the fitted maximal effect; on the % scale 0 is the no-effect control and ±100 the full control effect
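Purified LmPK (0.1 nM) with 0.5 mM PEP and 0.1 mM ADP in imidazole buffer pH 7.2 with MgCl2/KCl, 1 h at room temperature. ATP formed was read by luciferase luminescence and normalized to no-enzyme and uninhibited controls.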
TbPYK inhibitor: T. brucei pyruvate kinase inhibition. actives 0.12% (n = 410,000). Q57TT1. Potency, µM (highest dose often 76.8 µM), for the others: at the highest dose activity, negative = inhibition, usual class: inhibitors. TbPYK enzyme, Kinase-Glo Plus ATP luminescence, 45 min; further: potency means the concentration at half of the fitted maximal effect; on the % scale 0 is the no-effect control and ±100 the full control effect; nearly all actives have a fitted effect of over 50% in size
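Quantitative HTS: titrated library compounds versus trypanosomal pyruvate kinase in TEA buffer (pH 7.2) containing KCl, MgCl2, BSA and Tween-20. Reactions were initiated with ADP, 130 uM final. Kinase-Glo Plus luminescence was read after 45 min at RT.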
Numbers without * were called inactive. The sample as a whole holds a higher share of hits than the screen did. Unless noted, the call rests on the fitted dose curve; in most records, active means well fitted curve in the direction sought with a large enough effect; inconclusive means small, poorly fitted or top-dose-only effect, or another doubt; inactive means no such curve, though single readings can be large; an effect the other way counts as inactive or inconclusive.

COc1ccc(C(=O)On2c(-c3ccc(Br)cc3)nc3ccccc3c2=O)cc1 was read as CHX counter 32*, RE007 growth inh inconclusive, Giardia FBPA inh 7%, Shiga inhibitor 93*, LmPK inhibitor 0% and TbPYK inhibitor 4%.
O=c1oc2ccc(F)cc2cc1-c1nc(-c2cccs2)no1 was read as TbPYK inhibitor 1%.
`CCOc1ccc2nc(NC(=O)C(CC)Sc3nc(C)cc(=O)[nH]3)sc2c1` (configuration not stated) gave CHX counter 29*, RE007 growth inh -16%, Giardia FBPA inh -2%, Shiga inhibitor 90*, LmPK inhibitor -12% and TbPYK inhibitor -10%.
Screening CCCOc1ccc(-c2nnc(-c3cccs3)o2)cc1 returned CHX counter 51*, RE007 growth inh 4%, Giardia FBPA inh 7%, Shiga inhibitor 107*, LmPK inhibitor -2% and TbPYK inhibitor -10%.
`O=C(Cc1ccccc1)Nc1nc2ccccc2s1` gave CHX counter 26*, RE007 growth inh 19%, Giardia FBPA inh 0%, Shiga inhibitor 49*, LmPK inhibitor 4% and TbPYK inhibitor 3%.
For O=C(CSc1ccc(Cl)cc1)Nc1ccc(-c2nc3ccccc3[nH]2)cc1 the results were CHX counter -2, RE007 growth inh 2%, Giardia FBPA inh 5%, Shiga inhibitor 24, LmPK inhibitor 1% and TbPYK inhibitor 4%.
COC(=O)c1ccc(OCCOc2ccccc2)cc1 was read as CHX counter 22*, RE007 growth inh 8%, Giardia FBPA inh 2%, Shiga inhibitor 59*, LmPK inhibitor -6% and TbPYK inhibitor 3%.
Screening COc1n[nH]c(C(=O)Nc2nc3ccccc3s2)c1[N+](=O)[O-] returned CHX counter 33*, RE007 growth inh -15%, Giardia FBPA inh inconclusive, Shiga inhibitor 75*, LmPK inhibitor -17% and TbPYK inhibitor -7%.
Screening O=C(Nc1ccc(Nc2ccccc2)cc1)c1c(Cl)cccc1Cl returned RE007 growth inh -8% and TbPYK inhibitor -11%.
Screening Cc1ccc(OCC(=O)Nc2nonc2-c2ccc(C)c(C)c2)cc1C returned TbPYK inhibitor 6%.
`CC[N+]1(CC)CCC(=C(c2ccccc2)c2ccccc2)C1C` (configuration not stated) gave TbPYK inhibitor 4%.
`O=C(Nc1ccc(Cl)c(NC(=O)c2cccs2)c1)c1ccco1` gave CHX counter 7, RE007 growth inh -23%, Giardia FBPA inh 2%, Shiga inhibitor -11, LmPK inhibitor 1% and TbPYK inhibitor -3%.
`CC1(c2ccccc2Cl)NC(=O)N(CC(=O)NCc2ccco2)C1=O` (configuration not stated) gave CHX counter 6, RE007 growth inh -14%, Giardia FBPA inh 1%, Shiga inhibitor -6, LmPK inhibitor -3% and TbPYK inhibitor 2%.
`COC(=O)Cc1c(C)c2ccc(OC(=O)c3ccco3)cc2oc1=O` gave CHX counter -9, RE007 growth inh -22%, Giardia FBPA inh 1%, Shiga inhibitor -16, LmPK inhibitor -6% and TbPYK inhibitor -2%.
CCOc1ccc(NC(=O)Nc2cccn(Cc3ccccc3)c2=O)cc1 was read as CHX counter 31*, RE007 growth inh 15%, Giardia FBPA inh inconclusive, Shiga inhibitor 33, LmPK inhibitor -3% and TbPYK inhibitor -4%.
Screening COc1cc(/C=N/Nc2ccc(S(N)(=O)=O)cc2[N+](=O)[O-])cc(OC)c1O returned CHX counter -1, RE007 growth inh 0%, Giardia FBPA inh -1%, Shiga inhibitor -6, LmPK inhibitor -1% and TbPYK inhibitor 1%.

Screening results deposited in PubChem by National Center for Advancing Translational Sciences (NCATS).
